Reference: the supplement of paper PMC11732987, “Enantioselective OTUD7B fragment discovery through chemoproteomics screening and high-throughput optimisation” (Communications Chemistry, 2025)

Tests used:
Assay in all cases: log2 ratio of Biotin-Ahx-Ub-VS probe labelling (fragment/DMSO); higher = less target engagement (more negative = stronger competition), active = hit call of the paper (q ≤ 0.05, log2 ratio ≤ -1)
Conditions in all cases: compound concentration: 200 uM; treatment time: 3 h
[1] = target: USP34 (UniProt Q70CQ2)
Sequence of USP34 (Q70CQ2 whole entry, the tested form may be a part): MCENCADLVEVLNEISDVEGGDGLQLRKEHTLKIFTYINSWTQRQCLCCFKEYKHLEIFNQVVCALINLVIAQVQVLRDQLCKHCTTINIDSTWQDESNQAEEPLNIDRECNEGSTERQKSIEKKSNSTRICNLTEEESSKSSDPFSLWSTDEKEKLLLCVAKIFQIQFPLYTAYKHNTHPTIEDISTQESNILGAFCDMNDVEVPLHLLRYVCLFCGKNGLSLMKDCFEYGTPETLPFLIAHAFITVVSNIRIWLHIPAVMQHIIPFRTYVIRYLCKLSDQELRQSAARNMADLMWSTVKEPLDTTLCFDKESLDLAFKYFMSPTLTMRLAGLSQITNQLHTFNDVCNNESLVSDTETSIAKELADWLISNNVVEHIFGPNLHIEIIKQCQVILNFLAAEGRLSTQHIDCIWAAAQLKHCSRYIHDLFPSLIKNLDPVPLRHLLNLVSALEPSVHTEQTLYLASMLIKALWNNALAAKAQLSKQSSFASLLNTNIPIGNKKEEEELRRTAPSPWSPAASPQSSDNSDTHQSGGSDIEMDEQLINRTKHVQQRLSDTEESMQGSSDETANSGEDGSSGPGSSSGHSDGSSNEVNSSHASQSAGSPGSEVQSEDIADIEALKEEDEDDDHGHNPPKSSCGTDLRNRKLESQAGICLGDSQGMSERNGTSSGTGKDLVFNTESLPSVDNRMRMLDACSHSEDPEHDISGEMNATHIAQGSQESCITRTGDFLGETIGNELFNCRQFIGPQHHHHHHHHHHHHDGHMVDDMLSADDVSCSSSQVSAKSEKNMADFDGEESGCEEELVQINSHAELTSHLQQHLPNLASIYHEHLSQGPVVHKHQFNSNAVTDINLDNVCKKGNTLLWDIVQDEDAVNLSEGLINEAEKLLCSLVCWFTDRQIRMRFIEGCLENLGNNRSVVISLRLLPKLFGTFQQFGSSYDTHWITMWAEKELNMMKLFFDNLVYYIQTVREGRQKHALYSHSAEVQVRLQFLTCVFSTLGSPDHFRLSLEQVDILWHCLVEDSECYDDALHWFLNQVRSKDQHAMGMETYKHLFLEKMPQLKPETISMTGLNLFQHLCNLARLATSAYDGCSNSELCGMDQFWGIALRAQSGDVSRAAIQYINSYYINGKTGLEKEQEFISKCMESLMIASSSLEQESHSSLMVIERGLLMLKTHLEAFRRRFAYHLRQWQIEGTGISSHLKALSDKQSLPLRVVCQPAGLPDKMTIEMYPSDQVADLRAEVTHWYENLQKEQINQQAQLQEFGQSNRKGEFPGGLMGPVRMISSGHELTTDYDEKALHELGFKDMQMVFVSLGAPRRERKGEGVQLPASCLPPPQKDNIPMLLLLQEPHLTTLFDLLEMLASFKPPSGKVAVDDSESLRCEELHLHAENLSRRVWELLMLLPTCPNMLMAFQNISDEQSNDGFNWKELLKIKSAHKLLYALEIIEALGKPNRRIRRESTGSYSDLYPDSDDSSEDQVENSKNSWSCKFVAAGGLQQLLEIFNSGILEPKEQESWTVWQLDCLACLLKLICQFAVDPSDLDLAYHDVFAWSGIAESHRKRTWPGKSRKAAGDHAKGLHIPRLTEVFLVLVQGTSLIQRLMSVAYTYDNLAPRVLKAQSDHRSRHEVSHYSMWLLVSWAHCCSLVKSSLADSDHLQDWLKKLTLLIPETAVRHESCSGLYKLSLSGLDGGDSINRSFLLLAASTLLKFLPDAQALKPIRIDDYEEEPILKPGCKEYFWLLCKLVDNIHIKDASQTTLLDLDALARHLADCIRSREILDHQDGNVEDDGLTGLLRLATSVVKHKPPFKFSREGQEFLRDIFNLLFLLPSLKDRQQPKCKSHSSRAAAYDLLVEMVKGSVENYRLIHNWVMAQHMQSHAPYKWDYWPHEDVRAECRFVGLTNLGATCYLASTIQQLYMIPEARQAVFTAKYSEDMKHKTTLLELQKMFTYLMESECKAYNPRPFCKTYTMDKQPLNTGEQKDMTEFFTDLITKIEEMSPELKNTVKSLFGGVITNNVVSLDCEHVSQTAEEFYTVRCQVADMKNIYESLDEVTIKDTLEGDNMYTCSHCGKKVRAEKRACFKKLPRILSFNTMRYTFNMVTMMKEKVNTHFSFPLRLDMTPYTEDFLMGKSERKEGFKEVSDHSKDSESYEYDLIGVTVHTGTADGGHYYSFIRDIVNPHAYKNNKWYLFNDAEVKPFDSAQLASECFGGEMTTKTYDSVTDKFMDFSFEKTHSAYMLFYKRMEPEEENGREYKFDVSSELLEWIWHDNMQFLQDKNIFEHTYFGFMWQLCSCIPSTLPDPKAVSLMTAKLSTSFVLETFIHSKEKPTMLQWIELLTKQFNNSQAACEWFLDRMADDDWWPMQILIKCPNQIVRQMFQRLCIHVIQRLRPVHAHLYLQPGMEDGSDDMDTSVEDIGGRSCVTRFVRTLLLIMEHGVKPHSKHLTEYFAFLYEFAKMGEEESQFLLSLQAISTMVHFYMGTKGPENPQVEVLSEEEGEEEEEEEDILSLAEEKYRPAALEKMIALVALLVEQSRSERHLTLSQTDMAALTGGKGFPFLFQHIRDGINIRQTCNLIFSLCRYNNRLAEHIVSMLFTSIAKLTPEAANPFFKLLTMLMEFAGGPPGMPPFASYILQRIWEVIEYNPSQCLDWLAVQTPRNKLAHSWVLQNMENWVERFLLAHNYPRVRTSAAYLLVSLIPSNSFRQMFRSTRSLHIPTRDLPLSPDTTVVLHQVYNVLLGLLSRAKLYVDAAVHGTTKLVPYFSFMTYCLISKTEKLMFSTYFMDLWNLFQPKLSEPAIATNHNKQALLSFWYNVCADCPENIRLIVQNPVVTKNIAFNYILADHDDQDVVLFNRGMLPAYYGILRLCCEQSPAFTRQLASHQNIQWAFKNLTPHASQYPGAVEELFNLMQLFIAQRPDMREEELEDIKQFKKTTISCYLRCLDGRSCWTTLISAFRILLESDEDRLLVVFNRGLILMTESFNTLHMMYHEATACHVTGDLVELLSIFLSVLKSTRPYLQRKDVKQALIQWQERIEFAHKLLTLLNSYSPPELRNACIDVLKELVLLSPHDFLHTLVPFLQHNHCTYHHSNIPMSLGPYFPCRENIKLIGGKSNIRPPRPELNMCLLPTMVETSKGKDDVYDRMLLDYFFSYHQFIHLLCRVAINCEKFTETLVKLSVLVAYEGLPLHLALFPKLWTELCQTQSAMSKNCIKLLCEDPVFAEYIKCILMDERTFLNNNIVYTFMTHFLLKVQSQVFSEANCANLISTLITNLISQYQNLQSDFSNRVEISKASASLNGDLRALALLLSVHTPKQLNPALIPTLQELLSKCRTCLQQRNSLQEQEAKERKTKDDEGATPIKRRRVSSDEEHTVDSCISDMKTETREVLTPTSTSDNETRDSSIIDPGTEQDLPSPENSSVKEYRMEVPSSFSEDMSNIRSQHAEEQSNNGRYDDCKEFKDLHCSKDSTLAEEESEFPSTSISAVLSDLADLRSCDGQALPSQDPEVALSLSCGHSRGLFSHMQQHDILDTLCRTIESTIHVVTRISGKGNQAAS
How it was run: (§1)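 The table lists average log2 ratios of fragment over vehicle, from an unpaired t-test on global-median-normalised Spectronaut label-free quantities. Proteins with ≥2 unique peptides were used. Samples were HEK293T lysate (495 µg) treated in triplicate with fragment at 200 µM or vehicle for 3 h, then with Biotin-Ahx-Ub-VS (0.5 µM final) for 1 h, with labelled DUBs NeutrAvidin-enriched and run by diaPASEF LC-MS/MS.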

[2] = target: T1, USP36 (UniProt Q9P275)
T1 sequence (whole entry): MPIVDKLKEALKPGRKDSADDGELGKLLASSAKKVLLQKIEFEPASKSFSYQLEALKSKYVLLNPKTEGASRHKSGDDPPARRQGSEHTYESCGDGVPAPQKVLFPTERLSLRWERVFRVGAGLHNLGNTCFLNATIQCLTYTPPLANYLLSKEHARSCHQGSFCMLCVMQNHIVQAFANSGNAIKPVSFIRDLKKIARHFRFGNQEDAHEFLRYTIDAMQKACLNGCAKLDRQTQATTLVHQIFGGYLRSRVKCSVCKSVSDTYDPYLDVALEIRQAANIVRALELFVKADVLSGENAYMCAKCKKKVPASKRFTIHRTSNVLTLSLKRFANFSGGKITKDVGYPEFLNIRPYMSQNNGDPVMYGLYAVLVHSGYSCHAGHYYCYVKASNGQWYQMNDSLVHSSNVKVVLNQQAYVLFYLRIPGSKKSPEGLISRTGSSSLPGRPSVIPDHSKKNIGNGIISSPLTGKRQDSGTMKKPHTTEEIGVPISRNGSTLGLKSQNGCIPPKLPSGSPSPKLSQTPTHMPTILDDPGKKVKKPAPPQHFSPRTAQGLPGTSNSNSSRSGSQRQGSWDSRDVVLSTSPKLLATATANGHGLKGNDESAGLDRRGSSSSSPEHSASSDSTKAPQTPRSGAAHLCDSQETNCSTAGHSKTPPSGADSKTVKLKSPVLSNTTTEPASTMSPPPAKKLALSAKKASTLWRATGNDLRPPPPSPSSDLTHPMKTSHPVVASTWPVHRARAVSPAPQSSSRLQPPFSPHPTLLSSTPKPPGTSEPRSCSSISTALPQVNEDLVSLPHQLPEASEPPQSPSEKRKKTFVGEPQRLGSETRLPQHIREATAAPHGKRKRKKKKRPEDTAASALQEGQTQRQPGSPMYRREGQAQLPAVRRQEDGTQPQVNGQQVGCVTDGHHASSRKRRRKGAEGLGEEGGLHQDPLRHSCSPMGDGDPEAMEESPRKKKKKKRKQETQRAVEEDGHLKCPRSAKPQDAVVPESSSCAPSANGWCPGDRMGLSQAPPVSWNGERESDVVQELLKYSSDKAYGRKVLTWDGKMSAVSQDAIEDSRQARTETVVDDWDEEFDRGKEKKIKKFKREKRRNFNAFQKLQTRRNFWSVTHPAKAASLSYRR
How it was run: as §1

[3] = target: T2, USP38 (UniProt Q8NB14)
T2 sequence (whole entry): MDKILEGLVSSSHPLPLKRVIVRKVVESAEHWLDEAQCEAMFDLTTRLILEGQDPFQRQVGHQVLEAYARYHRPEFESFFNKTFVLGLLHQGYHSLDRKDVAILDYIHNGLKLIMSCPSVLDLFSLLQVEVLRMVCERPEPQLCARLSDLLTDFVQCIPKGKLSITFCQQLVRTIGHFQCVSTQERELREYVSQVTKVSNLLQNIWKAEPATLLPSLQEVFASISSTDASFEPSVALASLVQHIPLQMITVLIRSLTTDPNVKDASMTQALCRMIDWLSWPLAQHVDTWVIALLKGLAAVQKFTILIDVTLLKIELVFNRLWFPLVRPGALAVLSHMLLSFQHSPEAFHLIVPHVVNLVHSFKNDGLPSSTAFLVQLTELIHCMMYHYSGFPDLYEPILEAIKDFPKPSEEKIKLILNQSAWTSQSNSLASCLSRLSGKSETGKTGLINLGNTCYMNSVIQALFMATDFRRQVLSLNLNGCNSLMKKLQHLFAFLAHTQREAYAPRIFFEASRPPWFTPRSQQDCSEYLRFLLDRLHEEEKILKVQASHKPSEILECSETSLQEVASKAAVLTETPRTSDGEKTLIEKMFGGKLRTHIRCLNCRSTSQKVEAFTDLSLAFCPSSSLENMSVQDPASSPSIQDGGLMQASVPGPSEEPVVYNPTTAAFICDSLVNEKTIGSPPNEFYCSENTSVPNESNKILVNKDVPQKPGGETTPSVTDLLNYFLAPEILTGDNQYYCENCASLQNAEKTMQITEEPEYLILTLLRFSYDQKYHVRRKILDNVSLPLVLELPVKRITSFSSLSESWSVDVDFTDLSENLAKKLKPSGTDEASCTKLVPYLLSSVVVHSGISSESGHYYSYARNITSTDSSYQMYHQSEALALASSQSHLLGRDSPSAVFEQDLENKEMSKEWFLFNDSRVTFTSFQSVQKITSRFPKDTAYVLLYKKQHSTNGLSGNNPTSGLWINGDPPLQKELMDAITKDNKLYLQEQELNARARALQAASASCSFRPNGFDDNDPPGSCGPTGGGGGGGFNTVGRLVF
How it was run: as §1

[4] = target: T3, USP39 (UniProt Q53GS9)
T3 sequence (whole entry): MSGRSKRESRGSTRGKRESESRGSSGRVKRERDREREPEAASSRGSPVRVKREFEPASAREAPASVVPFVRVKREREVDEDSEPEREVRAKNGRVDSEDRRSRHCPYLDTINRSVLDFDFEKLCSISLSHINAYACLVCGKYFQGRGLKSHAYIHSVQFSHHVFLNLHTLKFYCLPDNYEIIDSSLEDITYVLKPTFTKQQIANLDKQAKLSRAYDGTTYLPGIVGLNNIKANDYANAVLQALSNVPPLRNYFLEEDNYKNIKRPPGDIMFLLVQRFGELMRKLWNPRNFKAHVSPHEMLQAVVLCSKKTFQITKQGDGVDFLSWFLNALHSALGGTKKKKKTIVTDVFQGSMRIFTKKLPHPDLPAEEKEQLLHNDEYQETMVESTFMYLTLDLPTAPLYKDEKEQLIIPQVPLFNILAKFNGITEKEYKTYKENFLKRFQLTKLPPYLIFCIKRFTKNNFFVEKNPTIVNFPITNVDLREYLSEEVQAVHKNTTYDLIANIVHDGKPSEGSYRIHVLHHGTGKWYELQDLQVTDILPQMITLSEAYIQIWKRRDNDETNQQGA
How it was run: as §1

[5] = target: T4, USP4 (UniProt Q13107)
T4 sequence (whole entry): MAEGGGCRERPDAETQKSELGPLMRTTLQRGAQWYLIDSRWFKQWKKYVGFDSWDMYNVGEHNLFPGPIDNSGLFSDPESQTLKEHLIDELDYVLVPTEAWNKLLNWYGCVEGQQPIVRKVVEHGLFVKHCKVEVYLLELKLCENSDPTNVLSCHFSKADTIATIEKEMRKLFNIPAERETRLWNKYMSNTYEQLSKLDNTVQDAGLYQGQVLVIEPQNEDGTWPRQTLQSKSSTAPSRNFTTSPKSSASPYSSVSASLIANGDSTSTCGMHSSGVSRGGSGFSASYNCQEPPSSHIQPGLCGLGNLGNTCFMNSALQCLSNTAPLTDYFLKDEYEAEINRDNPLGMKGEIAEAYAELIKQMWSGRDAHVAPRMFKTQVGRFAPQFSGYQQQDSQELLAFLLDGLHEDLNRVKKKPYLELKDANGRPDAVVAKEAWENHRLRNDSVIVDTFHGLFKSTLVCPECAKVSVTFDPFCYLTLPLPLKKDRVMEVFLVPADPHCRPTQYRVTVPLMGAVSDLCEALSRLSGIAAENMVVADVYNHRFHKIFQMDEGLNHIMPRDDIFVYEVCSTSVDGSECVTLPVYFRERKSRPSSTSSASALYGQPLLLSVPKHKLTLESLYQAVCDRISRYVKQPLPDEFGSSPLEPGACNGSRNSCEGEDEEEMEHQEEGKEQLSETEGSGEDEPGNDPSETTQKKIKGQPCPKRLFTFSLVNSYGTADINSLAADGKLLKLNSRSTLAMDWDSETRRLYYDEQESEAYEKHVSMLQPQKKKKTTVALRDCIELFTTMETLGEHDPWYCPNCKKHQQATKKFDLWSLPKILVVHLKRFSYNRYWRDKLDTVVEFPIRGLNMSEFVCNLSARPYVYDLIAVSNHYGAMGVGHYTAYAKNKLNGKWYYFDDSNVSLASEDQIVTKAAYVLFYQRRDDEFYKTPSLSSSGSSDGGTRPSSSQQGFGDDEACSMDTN
How it was run: as §1

Measured: log2 ratio of Biotin-Ahx-Ub-VS probe labelling

O=C(CCl)N1CCc2sccc2C1
inactive: [1] -0.165 | [2] -0.212 | [3] -0.305 | [4] 0.0206 | [5] -0.861
